Data reported in the supplement of paper PMC13380429.
Values without a mark were called inactive.

System: Vero E6 infected with SARS-CoV-2
Experiment: inhibition of SARS-CoV-2 cytopathic effect; higher = more antiviral protection, active = above 15
Settings: 48 h

| Compound | inhibition of SARS-CoV-2 cytopathic effect (1 nM) | inhibition of SARS-CoV-2 cytopathic effect (8.33 nM) | inhibition of SARS-CoV-2 cytopathic effect (100 nM) | inhibition of SARS-CoV-2 cytopathic effect (833.33 nM) | inhibition of SARS-CoV-2 cytopathic effect (10000 nM) |
| --- | --- | --- | --- | --- | --- |
| CC(=O)Nc1ccc(C(=O)Nc2ccccc2N)cc1 [tacedinaline] | 1.04% | 1.48% | -0.39% | -3.01% | -1.74% |
| Cc1cc(C(N)=O)ccc1-n1c(CCC(=O)O)ccc1-c1ccc(-n2ccnc2)cc1 | -3.46% | 2.86% | 2.45% | -1.56% | -2.98% |
| NS(=O)(=O)c1cc2c(cc1Cl)N=C(CSCc1ccccc1)NS2(=O)=O [benzthiazide] | 3.18% | 0.15% | 0.52% | 2.56% | -0.2% |
| NC1(c2ccc(-c3nc4ccn5c(=O)[nH]nc5c4cc3-c3ccccc3)cc2)CCC1 | -1.08% | 0.48% | 2.84% | 1.79% | 24.5% (active) |
| CCC(C(=O)O)c1ccc(CC(C)C)cc1 (stereo not given) [butibufen] | -2.32% | -1% | 1.35% | 2.34% | -0.15% |
| O=C1[C@H](CC[C@H](O)c2ccc(F)cc2)[C@@H](c2ccc(O)cc2)N1c1ccc(F)cc1 [ezetimibe] | 0.31% | 0.64% | -0.99% | 2.19% | 5.44% |
| CC(C)Oc1ccc(-c2nc(-c3cccc4c3CC[C@H]4NCCC(=O)O)no2)cc1C#N | -2.71% | -1.13% | 0.51% | 2.4% | -0.03% |
| CC(C)(C#N)c1cc(Cn2cncn2)cc(C(C)(C)C#N)c1 [anastrozole] | -1.6% | 0.38% | -0.32% | -1.74% | -0.89% |
| c1ccc2cc(C3=NCCN3)ncc2c1 | 1.6% | 1.22% | 2.06% | -0.28% | 1.35% |
| COc1cc2c(cc1Cc1cccc(Cl)c1F)c(=O)c(C(=O)O)cn2[C@H](CO)C(C)C [elvitegravir] | 2.45% | 1.56% | 1.54% | 1.67% | -6.71% |
| C[S+]([O-])c1ccc(-c2nc(-c3ccc(F)cc3)c(-c3ccncc3)[nH]2)cc1 (stereo not given) | -0.95% | 1.29% | -1.08% | -1.33% | 4.9% |
| CCN(CC)CCOc1ccc(Nc2ncc3cc(-c4c(Cl)cccc4Cl)c(=O)n(C)c3n2)cc1 | -0.79% | -0.21% | -2.93% | -9.61% | -31.3% |
| NS(=O)(=O)c1cc2c(cc1Cl)NC(C(Cl)Cl)NS2(=O)=O (stereo not given) [trichlormethiazide] | -3.15% | -5.19% | -10.5% | -3.29% | -8.52% |
| CNS(=O)(=O)CCc1ccc2[nH]cc(C3CCN(C)CC3)c2c1 [naratriptan] | -2.05% | 0.47% | 2.08% | -3.05% | -1.76% |
| CN(C)CC[C@@H](c1ccc(Cl)cc1)c1ccccn1 [chlorphenamine] | 0.315% | 1.98% | -0.53% | 0.17% | -5.02% |
| CC(C)(F)C[C@H](N[C@@H](c1ccc(-c2ccc(S(C)(=O)=O)cc2)cc1)C(F)(F)F)C(=O)NC1(C#N)CC1 [odanacatib] | -3.88% | -4.52% | -3.49% | -1.8% | 0.04% |
| CN(C(=O)CN(CCO)CC(=O)N(C)C(C)(C)Cc1ccccc1)C(C)(C)Cc1ccccc1 [oxethazaine] | -2.13% | -0.95% | 0.87% | -0.57% | -13.9% |
| CCCCCOc1ccc(-c2ccc(-c3ccc(C(=O)N[C@H]4C[C@@H](O)[C@@H](O)NC(=O)[C@@H]5[C@@H](O)[C@@H](C)CN5C(=O)[C@H]([C@@H](C)O)NC(=O)[C@H]([C@H](O)[C@@H](O)c5ccc(O)cc5)NC(=O)[C@@H]5C[C@@H](O)CN5C(=O)[C@H]([C@@H](C)O)NC4=O)cc3)cc2)cc1 [anidulafungin] | -3.73% | 0.49% | 1.56% | 0.77% | -2.12% |

| Compound | inhibition of SARS-CoV-2 cytopathic effect (1 nM) | inhibition of SARS-CoV-2 cytopathic effect (8.33 nM) | inhibition of SARS-CoV-2 cytopathic effect (100 nM) | inhibition of SARS-CoV-2 cytopathic effect (833.33 nM) | inhibition of SARS-CoV-2 cytopathic effect (10000 nM) |
| --- | --- | --- | --- | --- | --- |
| CNC(=O)c1ccc2c(c1)S(=O)(=O)c1ccccc1C2=O | 0.15% | 0.66% | 1.63% | -1.32% | -0.42% |
| CCN1CCN(C(=O)N[C@@H](C(=O)N[C@@H]2C(=O)N3C(C(=O)O)=C(CSc4nnnn4C)CS[C@H]23)c2ccc(O)cc2)C(=O)C1=O [cefoperazone] | -0.37% | -0.65% | 0.99% | 3.89% | 2.57% |
| N#Cc1ccc(-c2csc(NN=C3CCCC3)n2)cc1 [remodelin] | 0.9% | 1% | 1.18% | 0.48% | 0.34% |
| CCc1cc(O)c(Oc2ccc(C(N)=O)cc2F)cc1F | 0.22% | -0.22% | 0.21% | -0.53% | -0.97% |
| Cc1cc(O)cc(C)c1Cl [chloroxylenol] | -0.09% | 1.72% | -1.3% | -0.83% | 0.1% |
| CCOCCOc1ccccc1C(N)=O [etosalamide] | -2.2% | -0.59% | -5.45% | -5.67% | -2.33% |
| CN(C)CCN(Cc1ccccc1)c1ccccn1 [tripelennamine] | 1.72% | 2.84% | 0.58% | -0.69% | -1.94% |
| CC(=O)N1CC[N+](C)(C)CC1 [4-acetyl-1,1-dimethylpiperazinium] | 0.03% | -1.23% | 0.82% | 1.13% | 0.5% |
| C1=C2CCCN[C@H]2[C@@H]2C[C@H]1[C@H]1CCCCN1C2 [aloperine] | -0.36% | 2.25% | -0.38% | 0.5% | -1.11% |
| Nc1nccc2c1ncn2[C@@H]1O[C@H](CO)[C@@H](O)[C@@H]1O [3-deazaadenosine] | -0.84% | -2% | -2.27% | -0.63% | -2.6% |
| CC(C)C[C@@H](NC(=O)[C@H](Cc1ccccc1)NC(=O)CNC(=O)[C@@H](C)NC(=O)[C@@H](N)Cc1ccc(O)cc1)C(=O)O | -0.21% | 3.3% | 1.72% | 2.13% | 0% |
| COc1cc(C[C@H]2c3cc(OC)c(OC)cc3CCN2C)c(Oc2cc3c(cc2OC)-c2c(OC)c(OC)cc4c2[C@H](C3)N(C)CC4)cc1OC [thaliblastine] | 1.34% | 1.21% | -0.77% | 3.94% | 45.5% (active) |
| CC(=O)OCC(=O)[C@H]1CC[C@H]2[C@@H]3CCC4=CC(=O)CC[C@]4(C)[C@H]3CC[C@]12C [deoxycorticosterone-acetate] | -2.24% | 0.58% | -1.58% | -4.23% | -0.48% |
| COc1ccc2cc1Oc1cc3c(cc1OC)CC[N+](C)(C)[C@H]3Cc1ccc(cc1)Oc1c(OC)c(OC)cc3c1[C@@H](C2)[N+](C)(C)CC3 [metocurine] | -0.82% | 0.93% | 1.08% | -3.28% | -0.33% |
| O=C(/C=C/C=C/c1ccc2c(c1)OCO2)N1CCCCC1 [piperine] | -1.58% | -1.88% | -3.68% | -2.45% | 5.15% |
| Cc1c(F)cccc1NC(=O)Nc1ccc(Cl)c(S(=O)(=O)[C@H]2CCCNC2)c1O [danirixin] | -0.94% | -0.94% | -0.32% | -0.62% | 2.67% |
| O=C(NO)c1cnc(N2CCN(S(=O)(=O)c3ccc4ccccc4c3)CC2)nc1 | 1.24% | 2.59% | 2.04% | -16.4% | -22.6% |
